Consider 36 targets from the supplement of paper PMC10849652.

The full data set covers some 7,900 targets. This sample favours those with a hit. About 0.6% of all pairs of compound and target were hits. Values without a mark were called inactive.

UniProt P63104, sequence (P63104 whole entry, looked up): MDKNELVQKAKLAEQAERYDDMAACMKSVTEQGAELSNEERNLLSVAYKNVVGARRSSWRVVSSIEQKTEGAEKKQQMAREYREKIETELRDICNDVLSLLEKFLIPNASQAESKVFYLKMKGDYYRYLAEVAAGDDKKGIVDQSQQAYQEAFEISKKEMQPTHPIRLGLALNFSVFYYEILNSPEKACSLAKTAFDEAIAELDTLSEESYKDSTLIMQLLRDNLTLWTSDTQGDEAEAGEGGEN
UniProt P49750, sequence (P49750 whole entry, looked up): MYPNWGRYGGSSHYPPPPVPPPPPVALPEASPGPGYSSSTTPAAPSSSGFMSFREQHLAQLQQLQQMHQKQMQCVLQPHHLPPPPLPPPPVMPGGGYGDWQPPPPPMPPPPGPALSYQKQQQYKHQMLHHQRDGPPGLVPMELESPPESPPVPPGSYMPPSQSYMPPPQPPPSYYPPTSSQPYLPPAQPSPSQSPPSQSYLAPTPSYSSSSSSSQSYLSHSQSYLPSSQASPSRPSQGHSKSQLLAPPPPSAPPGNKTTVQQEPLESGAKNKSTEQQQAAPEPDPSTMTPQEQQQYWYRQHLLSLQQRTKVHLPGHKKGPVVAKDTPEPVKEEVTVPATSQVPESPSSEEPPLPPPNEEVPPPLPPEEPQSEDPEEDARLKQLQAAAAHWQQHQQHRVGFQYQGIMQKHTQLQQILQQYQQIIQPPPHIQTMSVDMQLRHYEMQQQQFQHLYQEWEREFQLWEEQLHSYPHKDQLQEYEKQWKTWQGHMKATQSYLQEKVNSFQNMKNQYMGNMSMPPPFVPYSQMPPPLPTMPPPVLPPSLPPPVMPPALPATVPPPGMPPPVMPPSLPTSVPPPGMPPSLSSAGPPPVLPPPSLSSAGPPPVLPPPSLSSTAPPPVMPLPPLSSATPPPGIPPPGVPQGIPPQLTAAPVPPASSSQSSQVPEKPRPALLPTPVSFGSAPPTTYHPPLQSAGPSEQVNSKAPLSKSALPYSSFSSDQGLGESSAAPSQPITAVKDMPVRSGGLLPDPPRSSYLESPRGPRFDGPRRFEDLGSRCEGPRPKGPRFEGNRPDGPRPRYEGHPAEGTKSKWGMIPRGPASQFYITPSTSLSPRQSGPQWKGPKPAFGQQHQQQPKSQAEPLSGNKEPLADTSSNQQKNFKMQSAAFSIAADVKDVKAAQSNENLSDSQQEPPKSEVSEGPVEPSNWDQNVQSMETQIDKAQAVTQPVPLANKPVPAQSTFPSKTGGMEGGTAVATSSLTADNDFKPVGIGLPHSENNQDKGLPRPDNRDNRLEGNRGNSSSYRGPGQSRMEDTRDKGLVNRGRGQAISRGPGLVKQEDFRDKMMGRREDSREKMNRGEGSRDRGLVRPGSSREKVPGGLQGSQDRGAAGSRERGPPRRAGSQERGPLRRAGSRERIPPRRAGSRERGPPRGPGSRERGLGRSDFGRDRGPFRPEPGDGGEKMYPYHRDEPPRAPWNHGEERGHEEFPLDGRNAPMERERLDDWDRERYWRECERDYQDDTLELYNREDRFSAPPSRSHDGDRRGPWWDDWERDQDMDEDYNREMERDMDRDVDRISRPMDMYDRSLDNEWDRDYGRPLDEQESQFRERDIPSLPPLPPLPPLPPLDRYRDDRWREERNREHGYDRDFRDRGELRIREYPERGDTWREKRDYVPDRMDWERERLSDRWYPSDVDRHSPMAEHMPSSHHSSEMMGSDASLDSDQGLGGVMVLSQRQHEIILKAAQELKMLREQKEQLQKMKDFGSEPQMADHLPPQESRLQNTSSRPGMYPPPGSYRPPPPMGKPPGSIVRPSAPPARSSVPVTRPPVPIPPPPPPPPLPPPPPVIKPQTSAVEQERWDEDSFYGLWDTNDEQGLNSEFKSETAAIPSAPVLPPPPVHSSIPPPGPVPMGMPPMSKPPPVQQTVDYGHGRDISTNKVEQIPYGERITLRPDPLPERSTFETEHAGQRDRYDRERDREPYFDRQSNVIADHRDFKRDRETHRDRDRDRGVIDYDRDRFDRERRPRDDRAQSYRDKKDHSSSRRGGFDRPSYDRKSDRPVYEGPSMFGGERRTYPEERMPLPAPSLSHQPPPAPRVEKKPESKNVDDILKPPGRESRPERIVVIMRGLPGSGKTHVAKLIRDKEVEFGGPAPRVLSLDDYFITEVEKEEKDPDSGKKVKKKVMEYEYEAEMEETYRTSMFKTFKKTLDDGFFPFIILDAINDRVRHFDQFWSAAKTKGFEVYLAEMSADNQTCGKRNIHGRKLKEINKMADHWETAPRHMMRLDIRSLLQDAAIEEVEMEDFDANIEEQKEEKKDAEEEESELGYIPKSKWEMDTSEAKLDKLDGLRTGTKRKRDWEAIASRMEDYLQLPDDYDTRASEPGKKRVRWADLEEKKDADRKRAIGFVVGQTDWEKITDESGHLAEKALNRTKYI
UniProt Q9BSR8, sequence (Q9BSR8 whole entry, looked up): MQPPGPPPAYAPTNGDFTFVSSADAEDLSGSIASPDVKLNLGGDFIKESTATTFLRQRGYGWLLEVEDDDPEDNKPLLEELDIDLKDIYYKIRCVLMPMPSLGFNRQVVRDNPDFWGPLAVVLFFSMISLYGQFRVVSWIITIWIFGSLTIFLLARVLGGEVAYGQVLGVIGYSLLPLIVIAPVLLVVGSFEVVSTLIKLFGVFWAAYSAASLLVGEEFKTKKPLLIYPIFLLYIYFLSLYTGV
UniProt Q9NXF8, sequence (Q9NXF8 whole entry, looked up): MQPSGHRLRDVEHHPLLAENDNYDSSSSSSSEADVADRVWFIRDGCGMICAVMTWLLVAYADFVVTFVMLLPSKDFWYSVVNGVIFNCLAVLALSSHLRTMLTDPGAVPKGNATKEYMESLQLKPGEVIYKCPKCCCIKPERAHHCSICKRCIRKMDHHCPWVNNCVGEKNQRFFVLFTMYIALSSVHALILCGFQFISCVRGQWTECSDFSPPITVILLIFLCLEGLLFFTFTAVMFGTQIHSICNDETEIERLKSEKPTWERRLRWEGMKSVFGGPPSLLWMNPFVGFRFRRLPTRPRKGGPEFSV
UniProt Q5VVQ6, sequence (Q5VVQ6 whole entry, looked up): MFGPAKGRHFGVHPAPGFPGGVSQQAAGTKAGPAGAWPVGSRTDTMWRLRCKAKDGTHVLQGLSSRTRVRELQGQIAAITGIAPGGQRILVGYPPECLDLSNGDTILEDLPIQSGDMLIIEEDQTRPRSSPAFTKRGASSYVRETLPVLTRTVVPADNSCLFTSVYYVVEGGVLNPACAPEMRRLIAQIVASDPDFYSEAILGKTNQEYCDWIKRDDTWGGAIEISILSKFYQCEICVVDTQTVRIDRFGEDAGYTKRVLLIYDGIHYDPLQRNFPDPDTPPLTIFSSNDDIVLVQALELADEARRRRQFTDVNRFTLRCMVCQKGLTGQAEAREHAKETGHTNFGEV
UniProt O76080, sequence (O76080 whole entry, looked up): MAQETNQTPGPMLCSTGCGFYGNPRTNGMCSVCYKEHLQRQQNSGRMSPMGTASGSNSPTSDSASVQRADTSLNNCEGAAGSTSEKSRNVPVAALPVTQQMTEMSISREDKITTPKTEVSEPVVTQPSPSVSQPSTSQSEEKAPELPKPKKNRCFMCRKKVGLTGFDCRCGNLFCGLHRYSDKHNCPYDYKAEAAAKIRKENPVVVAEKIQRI
UniProt Q96JP5, sequence (Q96JP5 whole entry, looked up): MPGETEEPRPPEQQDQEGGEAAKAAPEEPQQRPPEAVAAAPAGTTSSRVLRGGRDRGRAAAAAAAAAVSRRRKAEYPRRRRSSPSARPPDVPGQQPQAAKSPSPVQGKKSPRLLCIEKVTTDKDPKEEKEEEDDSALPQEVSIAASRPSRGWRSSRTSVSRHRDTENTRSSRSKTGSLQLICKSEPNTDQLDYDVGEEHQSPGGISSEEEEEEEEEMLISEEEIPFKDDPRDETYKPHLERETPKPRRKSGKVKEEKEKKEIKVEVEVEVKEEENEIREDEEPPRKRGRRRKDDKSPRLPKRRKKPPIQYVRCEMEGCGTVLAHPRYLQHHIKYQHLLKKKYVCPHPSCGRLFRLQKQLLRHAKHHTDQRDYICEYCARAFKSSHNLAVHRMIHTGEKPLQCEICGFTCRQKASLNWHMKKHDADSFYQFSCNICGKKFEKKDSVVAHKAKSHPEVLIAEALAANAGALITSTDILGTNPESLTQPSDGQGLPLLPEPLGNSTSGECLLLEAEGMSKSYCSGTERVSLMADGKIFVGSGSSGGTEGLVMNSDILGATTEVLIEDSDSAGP
UniProt Q8N4Q0, sequence (Q8N4Q0 whole entry, looked up): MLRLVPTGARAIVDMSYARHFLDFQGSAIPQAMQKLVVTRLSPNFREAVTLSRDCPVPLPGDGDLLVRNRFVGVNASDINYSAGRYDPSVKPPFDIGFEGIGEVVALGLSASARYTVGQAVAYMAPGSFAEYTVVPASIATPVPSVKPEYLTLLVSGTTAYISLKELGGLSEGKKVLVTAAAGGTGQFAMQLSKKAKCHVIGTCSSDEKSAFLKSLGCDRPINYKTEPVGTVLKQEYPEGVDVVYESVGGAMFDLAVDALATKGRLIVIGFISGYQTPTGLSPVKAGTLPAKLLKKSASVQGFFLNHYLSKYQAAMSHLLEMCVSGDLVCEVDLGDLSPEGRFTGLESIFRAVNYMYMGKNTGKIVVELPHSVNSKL
UniProt Q9UK33, sequence (Q9UK33 whole entry, looked up): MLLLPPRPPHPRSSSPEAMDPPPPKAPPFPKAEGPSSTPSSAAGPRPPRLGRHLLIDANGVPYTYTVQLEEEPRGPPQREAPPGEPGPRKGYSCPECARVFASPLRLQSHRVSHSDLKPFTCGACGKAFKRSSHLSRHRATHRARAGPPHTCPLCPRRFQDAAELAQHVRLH
UniProt Q8N5P1, sequence (Q8N5P1 whole entry, looked up): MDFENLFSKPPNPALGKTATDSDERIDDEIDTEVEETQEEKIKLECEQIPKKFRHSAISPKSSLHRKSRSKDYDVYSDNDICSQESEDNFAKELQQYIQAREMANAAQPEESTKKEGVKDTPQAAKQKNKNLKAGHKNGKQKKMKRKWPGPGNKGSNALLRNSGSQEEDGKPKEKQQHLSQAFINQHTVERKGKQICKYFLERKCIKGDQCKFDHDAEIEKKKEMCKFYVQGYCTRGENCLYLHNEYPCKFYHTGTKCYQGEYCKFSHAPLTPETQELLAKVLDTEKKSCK

Compound in the assay: Cc1sc2c(c1C)C(c1ccc(Cl)cc1)=N[C@@H](CC(=O)OC(C)(C)C)c1nnc(C)n1-2
Briefly: log2 fold change, soluble protein after heating vs DMSO (PISA); higher = thermal stabilisation; K562 cells, 10 uM, 30 min; active = over 0.2 and 3.5 SD of the protein, either way, in both replicates (recomputed). In short, it runs like this: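 K562 cells at 2×10^6 cells/mL were treated with 10 μM compound for 30 min. Aliquots were heated for 3 min across 48°C-58°C, pooled, and extracted in PBS with 0.5% NP-40 at 4°C; soluble protein was the supernatant after 21,000xg for 90 min. Soluble protein was quantified by TMTpro 16plex LC-MS/MS with channel sums equalised, and reported as log2 fold change in thermal stability against DMSO controls, with values from duplicates.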
As for YAE1 (UniProt Q9NRH1), the log2 fold change was -0.014.

Regarding ZMAT2 (UniProt Q96NC0), the log2 fold change was -0.042.

For the target ZFAND5 (UniProt O76080), the log2 fold change is -0.024.

On to ZDHHC7 isoform 2 (UniProt Q9NXF8), for which the log2 fold change was 0.135.

Take YBX1 (UniProt P67809): the log2 fold change was 0.115.

Regarding ZNF217 (UniProt O75362), the log2 fold change is -0.003.

ZRANB2 (UniProt O95218): the log2 fold change is 0.021.

ZADH2 (UniProt Q8N4Q0): the log2 fold change was -0.026.

In the case of ZNF511 isoform 1 (UniProt Q8NB15), the log2 fold change is -0.123.

With ZC3H18 (UniProt Q86VM9), the log2 fold change is 0.021.

Take ZDHHC8 isoform 3 (UniProt Q9ULC8): the log2 fold change was 0.

Consider ZC3H8 (UniProt Q8N5P1), for which the log2 fold change is 0.091.

Consider ZMYM1 (UniProt Q5SVZ6), for which the log2 fold change was -0.012.

As to ZNF580 (UniProt Q9UK33), the log2 fold change is 0.029.

In the case of ZBTB21 (UniProt Q9ULJ3), the log2 fold change was 0.244.

Regarding YIPF4 (UniProt Q9BSR8), the log2 fold change was 0.027.

As for YIPF5 isoform 3 (UniProt Q969M3), the log2 fold change was 0.002.

As for ZNF579 (UniProt Q8NAF0), the log2 fold change was 0.151.

Turning to ZFP91 (UniProt Q96JP5), the log2 fold change was 0.096.

YIPF6 (UniProt Q96EC8): the log2 fold change was 0.103.

With YOD1 (UniProt Q5VVQ6), the log2 fold change was -0.005.

Consider YWHAZ (UniProt P63104), for which the log2 fold change was -0.033.

With YY1 (UniProt P25490), the log2 fold change is -0.015.

For ZEB2 (UniProt O60315), the log2 fold change is 0.368.

As for ZER1 (UniProt Q7Z7L7), the log2 fold change is -0.064.

Turning to YES1 (UniProt P07947), the log2 fold change is -0.005.

Turning to ZNF143 (UniProt P52747), the log2 fold change is 0.064.

Consider ZDHHC20 (UniProt Q5W0Z9), for which the log2 fold change was -0.061.

Take ZDHHC5 (UniProt Q9C0B5): the log2 fold change was -0.013.

As for ZFAND6 (UniProt Q6FIF0), the log2 fold change was -0.143.

As to ZYG11B (UniProt Q9C0D3), the log2 fold change was -0.02.

As for ZNF277 (UniProt Q9NRM2), the log2 fold change is 0.286.

Turning to YLPM1 (UniProt P49750), the log2 fold change is 0.005.

With ZC3HC1 (UniProt Q86WB0), the log2 fold change is -0.032.

Turning to ZBTB17 isoform 2 (UniProt Q13105), the log2 fold change is -0.019.

YWHAZ (UniProt E7ESK7): the log2 fold change was 0.083.
